Laboratory results as given in PubChem BioAssay (EPA / NIEHS).
Some compounds were tested as several samples or in several runs, with calls that do not always agree. Active and inactive are the calls of the source. How the source made its calls: active means hit-call score of the fitted dose curve at least 0.9, where 1 is the maximum; inactive means score below 0.9.

Assay: CCTE_Shafer_MEA_dev_firing_rate_mean: CCTE's Neural Network Formation Assay for Mean Firing Rate, Shafer Lab (AID 2284031);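 on AC50: curve fitted for loss of firing so AC50 reflects decreased mean firing rate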
Method: CCTE_Shafer_MEA_dev assay is conducted using Axion Biosystems 48 well microelectrode array (MEA) plates and Maestro recording system. Each well of the MEA plate contains a grid of 16 microelectrodes embedded in the culture surface. Electrically active cells, such as neurons, can be cultured over the electrodes, and electrical activity in these cells can be recorded extracellularly. The spontaneous firing of neurons is captured from each electrode on a microsecond timescale providing both temporally and spatially precise data. […] The CCTE_Shafer_MEA_dev assay uses primary cultures of rat cortical neurons. Recordings are made on days post-plating 5, 7, 9 and 12. As these cultures mature over time, neural networks develop functional activity and form cohesive networks in which electrical activity can be highly coordinated. CCTE_Shafer_MEA_dev_firing_rate_mean is 1 of 19 assay components of the CCTE_Shafer_MEA_dev assay. It measures the frequency of spikes (action potential firings) as the total number of spikes divided by the length of the recording in a microelectrode array (MEA) using Axion Biosystems Maestro 768 channel amplifier with the AxIS adaptive spike detector. The firing rate is averaged across the active electrodes to report a well-mean value. To collapse across multiple recordings made on days post-plating 5, 7, 9 and 12, the trapezoidal area-under-the-curve of the component is calculated.Data from the assay component CCTE_Shafer_MEA_dev_firing_rate_mean was analyzed into 1 assay endpoint. This assay endpoint, CCTE_Shafer_MEA_dev_firing_rate_mean, was analyzed in the negative analysis fitting direction relative to DMSO as the negative control and baseline of activity. Using a type of functional reporter, gain or loss-of-signal activity can be used to understand electrical activity.
On the day prior to culture, each well was coated thoroughly with 150 uL of 0.05% polyethyleneimine (PEI, Sigma Cat P3143) in 50 mM HEPES (Sigma Cat H7523) at a pH of 8. The plate was incubated at 37C for one hour. PEI was rinsed out with 500 uL of sterile water three times. Plates were stored at 4C until the day of culture. This culture was plated at a seeding density of 1.5 x 10^5 cells/well on a 48-well MEA plate, prepared as described above. Cells were administered via a 25 uL media/laminin ([…]; Sigma Cat L2020-1MG) drop directly onto the microelectrode array, as adding the cells with the laminin results in better attachment than pre-coating with laminin. After 2 hours, an additional 475 uL of cortical media was added and the cells returned to the incubator. Exposure starts at day 0 of plating and is continued over twelve days of network development until the experiment is terminated. Cells are fed with fresh medium on DIV 5 and 9, following the recordings on those days. The entire volume of media in the well is exchanged and any vehicle or compound treatment is renewed. Complete details are found in OP-NHEERL/ISTD/SBB/TJS/2015-03-r0 (available on request, email shafer.tim@epa.gov). Measurement of the electrical activity is non-invasive, and recordings can be made from the same plate over multiple different days of the culture. In cortical neurons, this allows for the measurement of extracellular action potentials over the period during which networks form in the MEA plate.

outcome, inactive:
CCOC(F)(F)C(F)(F)C(F)(F)C(F)(F)F
COC(F)(F)C(F)(C(F)(F)F)C(F)(F)F
Nc1ncn([C@@H]2O[C@H](CO)[C@@H](O)[C@H]2O)c(=O)n1
CC=CC(F)(F)C(F)(F)C(F)(F)F
c1ccc2c(c1)ccc1cc3c(ccc4ccccc43)cc12
N[C@H]1C(O)O[C@H](CO)[C@H](O)[C@@H]1O (stereo not given in full)
FC(F)=C(F)OC(F)(F)C(F)(F)C(F)(F)F
CC1(C)S[C@@H]2[C@H](NC(=O)COc3ccccc3)C(=O)N2[C@H]1C(=O)O

AC50, active:
Nc1ncn([C@@H]2O[C@H](CO)[C@@H](O)[C@H]2O)c(=O)n1 3.41 µM
CN(C)c1ccc(C(=N)c2ccc(N(C)C)cc2)cc1 2.67 µM
